Data reported in PubChem BioAssay (NCI).
The panel holds about 79,000 compounds, 15% with a hit somewhere; the sample as a whole holds those more often. Unmarked numbers belong to inactive results. Active and inactive are the calls of the source. Rule as the data show it: active = growth inhibition above about 70%; inactive = the rest.

Key:
[1] = NCI Yeast Anticancer Drug Screen. Data for the rad50 strain (AID 155);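 also: 0% = growth of vehicle-only cultures of the same strain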; conditions: S. cerevisiae rad50 strain growth inhibition, stronger effect = higher value
Method in brief: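 Genetically altered yeast (DNA repair pathway); compound treatment; growth inhibition vs vehicle ctrl.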

[2] = NCI Yeast Anticancer Drug Screen. Data for the mec2-1 strain (AID 157); conditions: S. cerevisiae mec2-1 strain, stronger effect = higher value
Method in brief: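 mec2-1 yeast strain, carrying an alteration in DNA damage repair or cell cycle control, was exposed to compounds; growth inhibition was measured relative to vehicle-treated controls.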

[3] = NCI Yeast Anticancer Drug Screen. Data for the sgs1 mgt1 strain (AID 161);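 also: 0% = growth of cultures given vehicle only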; conditions: S. cerevisiae sgs1 mgt1 strain, stronger effect = higher value
Method in brief: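 Yeast cells carrying a defined DNA-repair defect were exposed to test compounds. Growth inhibition was measured relative to vehicle-treated controls.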

[4] = NCI Yeast Anticancer Drug Screen. Data for the cln2 rad14 strain (AID 165);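 also: 0% = growth equal to vehicle treated cultures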; conditions: S. cerevisiae cln2 rad14 strain, stronger effect = higher value
Method in brief: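 Yeast carrying cln2 and rad14 alterations (cell cycle control and DNA damage repair) were exposed to compounds. Growth inhibition was measured against vehicle-treated controls.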

[5] = NCI Yeast Anticancer Drug Screen. Data for the mlh1 rad18 strain (AID 175); conditions: S. cerevisiae mlh1 rad18 strain growth inhibition, stronger effect = higher value
Method in brief: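 Growth inhibition of the yeast strain was measured after compound exposure and expressed relative to vehicle-treated controls. The strain carries defined defects in DNA damage repair.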

[6] = NCI Yeast Anticancer Drug Screen. Data for the bub3 strain (AID 167); conditions: S. cerevisiae bub3 mutant strain, stronger effect = higher value
Method in brief: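 Yeast carrying a defined mutation is treated with each compound, and growth is compared with that of vehicle-exposed cells to give inhibition.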

[7] = at 5.0 µM (retest, dose inferred, filed as 0.5)
[8] = at 50.0 µM (retest, dose inferred, filed as 5.0)

SMILES | growth inhibition [1, 7] | growth inhibition [1, 8] | growth inhibition ([1]; at 50.0 µM) | growth inhibition [2, 7] | growth inhibition [2, 8] | growth inhibition ([2]; at 50.0 µM) | growth inhibition [3, 7] | growth inhibition [3, 8] | growth inhibition ([3]; at 50.0 µM) | growth inhibition [4, 7] | growth inhibition [4, 8] | growth inhibition ([4]; at 50.0 µM) | growth inhibition [5, 7] | growth inhibition [5, 8] | growth inhibition ([5]; at 50.0 µM) | growth inhibition [6, 7] | growth inhibition [6, 8] | growth inhibition ([6]; at 50.0 µM)
O=C1CC(O)CC(=O)C1=C(O)CCCCCCCCCCc1ccccc1 (stereo not given) | 25% | 41% | 66.4% | 25% | 39% | 85.3% (active) | 36% | 57% | 74.2% (active) | 24% | 33% | 81.5% (active) | 40% | 62% | 65.8% | – | – | –
CCOC(=O)C1=C(C)NC(C)=C(C(=O)OCC)C1c1ccc([N+](=O)[O-])s1 | 61% | 98% (active) | 91.3% (active) | 35% | 98% (active) | 93.2% (active) | 49% | 95% (active) | 93.2% (active) | 29% | 77% (active) | 91.7% (active) | 65% | 98% (active) | 91.6% (active) | 40% | 83% (active) | 93.2% (active)
CC1(C)c2ccccc2-c2nc3ccccc3cc2C1Br (stereo not given) | -1% | 29% | 37.6% | -4% | 26% | 46.7% | -4% | 23% | 73.7% (active) | – | – | – | -1% | 27% | 70.5% (active) | 2% | 59% | 95% (active)
COc1ccc2ccccc2c1/C=C/C(=O)c1ccccc1 | -3% | 34% | 54.6% | 7% | 43% | 19.4% | – | – | – | -19% | 40% | 56.2% | 1% | 72% (active) | 46.4% | -8% | 58% | 46%
O=C(Nc1c(Cl)cc([N+](=O)[O-])cc1Cl)/C(=N\Nc1cccc(Cl)c1)c1c(O)c2ccccc2oc1=O | 15% | 15% | 69% | 25% | 25% | 18.1% | 14% | 14% | -1% | 8% | 8% | 25.7% | 26% | 26% | 47.3% | – | – | –
CC(C)NC(=O)OCc1c(CO)c2c(n1C)-c1ccccc1CC2 | -5% | 96% (active) | 95.9% (active) | -4% | 96% (active) | 98% (active) | 50% | 96% (active) | 97.8% (active) | -10% | 95% (active) | 96.8% (active) | 11% | 96% (active) | 95.5% (active) | – | – | –
OCC1(c2ccccc2)OC1c1ccccc1 (stereo not given) | -156% | -20% | 72.1% (active) | -50% | -27% | 62.6% | – | – | – | -66% | -34% | 69.5% | -146% | -44% | 68% | -71% | -51% | 74.8% (active)
CC(=O)Oc1ccc(-c2ccccc2)cc1Br | 8% | 99% (active) | 93.6% (active) | -27% | 98% (active) | 96.2% (active) | 6% | 97% (active) | 91.5% (active) | – | – | – | 11% | 99% (active) | 98.1% (active) | – | – | –
CCCCOC(=O)c1n[nH]c(C)c1N=NN(C)C | 43% | 99% (active) | 99% (active) | 96% (active) | 99% (active) | 99% (active) | 95% (active) | 99% (active) | 99.2% (active) | – | – | – | 80% (active) | 99% (active) | 99.2% (active) | 84% (active) | 99% (active) | 99.2% (active)
c1csc(CNCc2cccs2)c1 | -3% | -5% | -13.9% | -2% | 1% | 1.45% | -1% | -5% | -1.2% | -4% | -4% | -23.4% | 0% | -7% | 37.3% | – | – | –
Brc1ccc(C2c3ccccc3-c3ccccc32)cc1 | 21% | 97% (active) | 94.5% (active) | 16% | 97% (active) | 94.7% (active) | 15% | 95% (active) | 96.6% (active) | 0% | 97% (active) | 94% (active) | -4% | 97% (active) | 94.8% (active) | – | – | –
